In PubChem BioAssay AID504523 (Broad Institute, 2011):
The whole screen tested about 340,000 compounds, of which about 490 (0.14%) were called active. Rule as the data show it: active = inhibition above about 12%; inconclusive = no clear call, values can overlap the other calls; inactive = below about 7.3%. This excerpt belongs to a sample that is enriched for actives.

Molecular target: Kelch-like ECH-associated protein 1 (Homo sapiens) (UniProt Q14145)
Experiment: Keap1-Nrf2 protein-protein interaction inhibitors, primary screen, biochemical, fluorescence polarization, single point (AID 504523);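 also: human Keap1 Kelch domain with fluorescein labeled Nrf2 9mer peptide probe; 0% = neutral control wells and 100% = peptide positive control; higher means more block of Keap1 binding to Nrf2 peptide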
Conditions: Keap1 Kelch-Nrf2 peptide fluorescence polarization, 1536-well; at 9.4 µM; active compounds read high

Chain of Kelch-like ECH-associated protein 1 (Homo sapiens) (Q14145 whole entry, looked up, the tested form may be a part): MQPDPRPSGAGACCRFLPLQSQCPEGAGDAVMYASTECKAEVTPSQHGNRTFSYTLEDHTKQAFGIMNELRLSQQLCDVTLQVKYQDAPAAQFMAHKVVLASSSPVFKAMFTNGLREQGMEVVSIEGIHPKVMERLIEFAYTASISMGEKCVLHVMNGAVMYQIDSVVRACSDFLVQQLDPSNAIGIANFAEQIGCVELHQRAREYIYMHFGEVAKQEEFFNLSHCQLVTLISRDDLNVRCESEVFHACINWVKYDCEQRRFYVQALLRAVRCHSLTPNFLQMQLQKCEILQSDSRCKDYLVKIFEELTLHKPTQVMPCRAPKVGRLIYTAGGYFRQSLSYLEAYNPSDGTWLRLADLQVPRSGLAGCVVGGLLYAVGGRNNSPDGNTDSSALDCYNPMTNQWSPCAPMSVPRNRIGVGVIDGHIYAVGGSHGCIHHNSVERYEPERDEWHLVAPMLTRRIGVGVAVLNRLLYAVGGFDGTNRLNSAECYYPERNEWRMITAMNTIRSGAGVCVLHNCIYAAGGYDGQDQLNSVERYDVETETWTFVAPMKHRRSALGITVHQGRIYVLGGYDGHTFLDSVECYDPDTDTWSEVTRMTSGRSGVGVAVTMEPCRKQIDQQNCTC

Structure (SMILES) | inhibition
COC(=O)c1ccc(COC(=O)c2c(C)nn(Cc3ccccc3Cl)c2Cl)o1 | 5.7% (inactive)
COc1cc(NS(=O)(=O)c2ccc(NC(=O)CN3C(=O)c4ccccc4C3=O)cc2)ncn1 | -2.44% (inactive)
O=C(Cc1ccc(Cl)cc1)NCc1nc(-c2ccccc2)no1 | -0.917% (inactive)
COc1ccc(CCNC(=O)COC(=O)Cc2cccc(F)c2)cc1 | -1.56% (inactive)
c1ccc(CN=C2Nc3ccccc3CS2)nc1 | -0.423% (inactive)
S=c1nc2ccccc2c2nc(-c3cccnc3)[nH]n12 | -0.541% (inactive)
CCC1CCC2(CC1)NC(=O)N(CC(=O)Nc1ccc(OC)cc1)C2=O (centres undefined) | -5.89% (inactive)
O=C(O)CC(CC(=O)N1CCOCC1)c1ccccc1 (centres undefined) | -1.3% (inactive)
CC(C)(C)c1ccc(CCC2OCC(CN3CCOCC3)O2)cc1 (centres undefined) | 3.61% (inactive)
O=C(C1=C[C@H](c2coc3ccccc3c2=O)C[C@H](OCc2ccc(CO)cc2)O1)N1CCN(Cc2ccccc2)CC1 | -4.23% (inactive)
O=C(Nc1cccc(S(=O)(=O)N2CCOCC2)c1)C12CC3CC(CC(C3)C1)C2 | 1.77% (inactive)
CC(=O)Oc1ccc(C(C)=O)c2c1OCCO2 | -3% (inactive)
COc1ccc(CCn2c(NN=C3CCCC3)nc3c2c(=O)[nH]c(=O)n3C)cc1 | 1.25% (inactive)
O=C(NCCS(=O)(=O)NCc1ccc(Cl)cc1)c1ccccc1 | -4.29% (inactive)
COc1cc(NC(=O)c2ccccc2NS(=O)(=O)c2ccc(Cl)s2)cc(OC)c1 | -7.91% (inactive)
CSCC[C@H](NC(=O)NCCc1ccc(F)cc1)C(=O)O | 1.87% (inactive)
Cc1noc(C)c1COC(=O)Cn1c(C)nc2ccccc21 | 1.41% (inactive)
Cc1nnc(SC(C)C(=O)Nc2ccc(S(=O)(=O)NC3CCCCC3)cc2)s1 (centres undefined) | -0.0585% (inactive)
OC1CSc2nc3ccccc3n2C1 (centres undefined) | 1.42% (inactive)
O=S(=O)(c1cccs1)N1CCN(CCOc2ccccc2)CC1 | -5.25% (inactive)

Structure (SMILES) | inhibition
Cc1cc(C)nc(N2C(=O)CC(Cc3ccccc3)C2=O)n1 (centres undefined) | 2.94% (inactive)
O=C(CNC(=O)c1ccc(Br)o1)NCC1CCCO1 (centres undefined) | 3.4% (inactive)
O=C(NCc1ccncc1)C(=O)NCc1ccco1 | -3.77% (inactive)
Brc1ccc(C2=CC(c3ccco3)n3ncnc3N2)cc1 (centres undefined) | 36.1% (active)
COc1ccccc1CNC(=O)C1Cc2ccccc2C(=O)O1 (centres undefined) | 0.554% (inactive)
O=S(=O)(c1ccc(Br)cc1)c1nc(-c2ccccc2)oc1N1CCOCC1 | -9.08% (inactive)
Oc1ccc2ccc3cccc[n+]3c2c1 | 128% (active)
CC1(C)Cc2ccccc2-c2nnc(-c3cccc(O)c3)n21 | -0.455% (inactive)
CN1C(=O)c2cccc3c(N)ccc(c23)C1=O | 16.4% (active)
COc1ccc(N2C(=O)C(O)C2c2ccc(C)cc2)cc1 (centres undefined) | -3.41% (inactive)
COc1ccccc1NC(=O)CSc1nnc(Cn2nnc(-c3ccccc3)n2)n1-c1ccccc1 | 0.652% (inactive)
Cc1c(C(=O)NC(=S)NCc2cccnc2)oc2ccccc12 | -0.251% (inactive)
Cc1nn(C)c(C)c1Sc1ccccc1N | -2.63% (inactive)
CCOCCc1c(O)nc(SCC(=O)NCc2ccco2)[nH]c1=O | -1.62% (inactive)
CC(OC(=O)c1ccccc1OCc1ccc(Cl)cc1)C(N)=O (centres undefined) | -6.61% (inactive)
COc1ccc(C2C(C#N)=C(N)Oc3cc(N)ccc32)cc1OC (centres undefined) | -3.33% (inactive)
N#CCc1c[nH]c2ccc([N+](=O)[O-])cc12 | 0.344% (inactive)
Cc1ccc(F)cc1NC(=O)N1CCCN(c2ccc(C(F)(F)F)cn2)CC1 | -5.94% (inactive)
Cc1cccc(NS(=O)(=O)c2ccc(C)c(C(=O)NCC(c3ccccc3)N(C)C)c2)c1 (centres undefined) | 46.2% (active)
Cc1ccc(CNC(=O)C2(C(F)(F)F)C/C(=C\Cc3ccccc3)CCCO2)o1 (centres undefined) | -4.24% (inactive)

Structure (SMILES) | inhibition
O=C1CC(C(F)(F)C(F)(F)C(F)(F)C(F)(F)F)=Nc2ccccc2N1 | -1.59% (inactive)
O=C(NCc1cccs1)C1CCN(S(=O)(=O)c2ccc3c(c2)OCCO3)CC1 | -2.29% (inactive)
CC1=NNC(=O)C1CC(=O)N/N=C/c1ccncc1 (centres undefined) | 2.78% (inactive)
O=C1CC(Cc2ccc(Cl)cc2)C(=O)N1c1cc(Cl)ccn1 (centres undefined) | 40.7% (active)
O=C1C(=O)N(CCN2CCOCC2)C(c2ccccn2)/C1=C(/O)c1ccc(Cl)cc1 (centres undefined) | -6.66% (inactive)
COC(=O)c1ccc(NC(=S)Nc2cccc(C)n2)cc1 | 1.2% (inactive)
O=C(CCc1ccccc1)NNC(=O)COc1ccc(Cl)cc1 | -4.48% (inactive)
CCOC(=O)c1c(C)n(C)c2ccc(OC)c(NC(=O)CN3CCC4(CC3)OCCO4)c12 | -2.53% (inactive)
CC(C)=N/N=C1/NC(=O)C(Cc2ccccc2)S1 (centres undefined) | -5.03% (inactive)
CCN1/C(=C\c2ccc3ccccc3[n+]2CC)Sc2cc(C)ccc21 | 15.5% (active)
CC(C(=O)O)N1C(=O)c2cccc3cccc1c23 (centres undefined) | -0.759% (inactive)
COc1ccc(CCNCC(O)Cn2ccc3ccccc32)cc1OC (centres undefined) | -7.66% (inactive)
CCOC(=O)N1CCN(C(=O)COC(=O)c2cccc(S(C)(=O)=O)c2)CC1 | 1.11% (inactive)
Cc1nc(SCC(=O)NC2CCCCC2C)c(C#N)c(C)c1C (centres undefined) | -1.86% (inactive)
CCOC(=O)c1nn(-c2cccc(C)c2)cc1C(=O)c1ccccc1 | 3.24% (inactive)
COc1ccc(Nc2nc(-c3cccnc3)nc3ccccc23)cn1 | 20.8% (active)
CCCC(NC(=O)c1ccccc1)c1nc2ccccc2n1Cc1ccc(C(=O)OC)o1 (centres undefined) | -2.49% (inactive)
CCS(=O)(=O)Nc1ccc(C(=O)NCCSc2ccccc2)cc1 | -1.14% (inactive)
CSCC[C@H](NC(=O)CCCn1nnc2ccccc2c1=O)C(=O)O | -3.2% (inactive)
